Results from PubChem BioAssay (NCATS).

Assay: qHTS profiling of the MIPE4 collection as inhibitors of Plasmodium falciparum (DD2) proliferation (AID 743345)
Details: P. falciparum Dd2 in erythrocytes, SYBR Green DNA, 72 h; at 28.5 µM (top of the series) unless noted
Procedure, shortened: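 Parasite DNA was quantified by SYBR Green I fluorescence (ex 485, em 535 nm) after overnight lysis in saponin/Triton buffer at room temperature. Cultures at 0.3% parasitemia and 2.5% hematocrit were first exposed to compound for 72 h at 37 C; signals were normalised to artemisinin (0.29 uM) and vehicle wells.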

Compound | parasite growth remaining, % of DMSO control (lower = more inhibition) [%]
Fc1ccc(C(OCCN2CCN(CCCc3ccccc3)CC2)c2ccc(F)cc2)cc1 | 9.78
C=C(C)[C@H]1Cc2c(ccc3c2O[C@@H]2COc4cc(OC)c(OC)cc4[C@@H]2C3=O)O1 | 94.4
CC(O)(CS(=O)(=O)c1ccc(F)cc1)C(=O)Nc1ccc(C#N)c(C(F)(F)F)c1 (centres undefined) | 102
Cc1sc2c(c1C)C(c1ccc(Cl)cc1)=N[C@@H](CC(=O)OC(C)(C)C)c1nnc(C)n1-2 | 24.4
O=c1c(O)c(-c2ccc(O)c(O)c2)oc2cc(O)cc(O)c12 | 39
O=C(O)C(=O)c1cn(Cc2ccccc2)c2ccc(-c3ccc(OC(F)(F)F)cc3)cc12 | 108
O=c1[nH]c2ccccc2n1CCCN1CCC(n2c(=O)[nH]c3cc(Cl)ccc32)CC1 | 52.4
COC1(CS(=O)c2ccccc2)CCN(CCc2c[nH]c3ccc(F)cc23)CC1 (centres undefined) | 55.9
Cc1cc(SCc2sc(-c3ccc(C(F)(F)F)c(F)c3)nc2C)ccc1OCC(=O)O | 88.1
COc1cc([C@@H]2c3cc4c(cc3[C@H](O)[C@H]3COC(=O)[C@H]23)OCO4)cc(OC)c1OC | 89.6
Oc1cc(Cl)ccc1Oc1ccc(Cl)cc1Cl | 8.79
CNC(=O)c1ccc(N2C(=S)N(c3ccc(C#N)c(C(F)(F)F)c3)C(=O)C23CCC3)cc1F | 81.7
C[C@@H]1[C@@H](C(=O)C[C@H]2O[C@@H]3O[C@]4(C)CC[C@@H]5[C@H](C)CC[C@@H]([C@H]2C)[C@@]35OO4)O[C@@H]2O[C@]3(C)CC[C@H]4[C@H](C)CC[C@@H]1[C@@]24OO3 | 7.59
COc1ccc(C(=O)c2c(C)n(CCN3CCOCC3)c3ccccc23)cc1 | 95.8
C[C@@H]1[C@@H](CC(C[C@H]2O[C@@H]3O[C@]4(C)CC[C@@H]5[C@H](C)CC[C@@H]([C@H]2C)[C@@]35OO4)C[S+](=O)([O-])c2ccc(COC(=O)N(C)C)cc2)O[C@@H]2O[C@]3(C)CC[C@H]4[C@H](C)CC[C@@H]1[C@@]24OO3 (some centres undefined) | 6.65
CC1=C2C[C@@H]3[C@@H](CC=C4C[C@@H](O)CC[C@@]43C)[C@@H]2CC[C@]12O[C@H]1C[C@H](C)CN[C@H]1[C@H]2C | 16.2
CNC(=O)N1N=C(c2ccc(N)cc2)c2cc3c(cc2CC1C)OCO3 (centres undefined) | 107
Cn1c(CCCC(=O)O)nc2cc(N(CCCl)CCCl)ccc21 | 81.5
CN(C)CCN(C)CCc1ccc(Cl)c(Cl)c1 | 32
